High-throughput results: PubChem BioAssay, National Center for Advancing Translational Sciences (NCATS)
Only a selection was taken, and hits are over-represented in it overall.
Pf Dd2 inh – Plasmodium falciparum Dd2 growth inhibition. P. falciparum Dd2 growth, SYBR Green, 72 h. Potency, µM (doses to about 28.9 µM), inactives show top-dose activity, negative = inhibition, usual class: inhibitors. 120,000 tested, 4.3% active. AID 1347417; active = well fitted inhibition curve with a large enough effect;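 also: plate controls were DMSO vehicle for no effect and reference drug for full effect; nearly all actives have a fitted effect of over 65% in size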
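Infected erythrocytes (Dd2, 0.3% parasitemia, 2.5% hematocrit final) are added to compound in RPMI-1640/Albumax II medium, grown 72 h at 37C in low oxygen, then lysed with saponin/Triton-X containing SYBR Green and read by fluorescence.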
Starred values were filed as active, the others as inactive; i = inactive; [ ] = dose if it differs, or a comment. Potency is read from the fitted curve at half-maximal effect.

SMILES	Pf Dd2 inh
CCOc1ccccc1C(=O)Nc1cccc(-c2nnc3n2CCCC3)c1	5µM*
O=C(c1cccs1)N1CC(c2noc(C3CCCN3CC3CC3)n2)C1 (stereo not given)	4µM*
O=C(Cc1ccc(F)cc1)N1CC2CC(C1)[C@H]1CCCC(=O)N1C2 (stereo not given in full)	-5%
CCc1ccc(CNC(=O)c2cc3c(N4CCSCC4)nc(C)cn3n2)cc1	i
Clc1ccc(-c2nnc([C@H]3CCN(Cc4c[nH]c5ccccc45)C3)o2)cc1	-24%[44.1 µM]
O=C(NCCN1CCCCC1)C1Cn2cccc2C(=O)N1Cc1cccnc1 (stereo not given)	3%
Cc1occc1C(=O)N1C[C@@H](C(=O)O)C[C@H](C(=O)NCc2ccccn2)C1	-16%
COc1ccc(NC(=O)CN2C(=O)COc3ccc(C(=O)COc4ccccc4F)cc32)cc1	i
N#C/C(=C\c1ccc(Cl)cc1)c1nc2ccccc2[nH]1	i
O=C(Nc1ccc(F)cc1F)N1CCC(OC2CCN(Cc3ccccc3)CC2)CC1	i
COc1ccccc1NC(=O)Cn1c(=O)n(Cc2ccccc2)c(=O)c2c3c(sc21)CN(C(C)=O)CC3	-10%
COc1ccc(NC(=O)O[C@@H]2CO[C@H]3[C@@H]2OC[C@@H]3NS(=O)(=O)c2ccccc2C#N)cc1	i
N#C/C(=C\c1ccc(-c2cccc(Cl)c2)o1)C(=O)Nc1cccc(C(F)(F)F)c1	17%
O=C(Nc1ccc2c(N3CCCCC3)ncnc2c1)c1ccc(F)cc1	3.2µM*
O=C(CC1CCCN(c2cn[nH]c(=O)c2)C1)Nc1ccccc1F (stereo not given)	19%
CN(C)[C@@H]1[C@@H](NC(=O)Cn2cnc3ccsc3c2=O)[C@H]2CCO[C@H]21	1%
CCOc1cc(=O)n2c(c1C(=O)Nc1cccc(C)c1)CCCC2	22%
COc1ccc(-c2c(C)c3ccc(O)c(CN4CCC(C)CC4)c3oc2=O)cc1OC	10µM*
CC(=O)N1CCC2(CC1)CC(CC(=O)O)CCO2 (stereo not given)	11%
CCOc1ccc(CCNC(=O)CCc2c(C)nc3c(c(C)nn3-c3ccc(C)c(C)c3)c2C)cc1	3%
CC(=O)NC1(C)CCN(Cc2cnc(-c3cccc(N(C)C)c3)s2)CC1	12%[44.1 µM]
COc1ccc(CN2Cc3[nH]cnc3C[C@H]2c2nc(-c3ccc(C)cc3)no2)cc1	22µM*
CCOCC(=O)N[C@@H]1CN(Cc2ccccc2)C[C@H]1CN(C)C	i
CCc1noc(-c2cccn3c(CNC(=O)COc4cccc(C)c4)nnc23)n1	-17%
O=C(CCNc1c(-c2ccccc2)nc2cnccn12)NC1CCCC1	i
SMILES	Pf Dd2 inh
O=C(CC(c1ccccc1)c1ccccc1Cl)NCc1cc2n(n1)CCNC2 (stereo not given)	-3%
O=C(NCc1ccc2c(c1)OCO2)C1CCCN(c2nc3ncccc3o2)C1 (stereo not given)	-23%
Cc1ccc([S+](=O)([O-])N2CCCC(c3nn(-c4ccc(Cl)cc4)c(=O)[nH]3)C2)cc1 (stereo not given)	-21%
c1ccc(C(CCn2cncn2)n2ccnc2-c2cc3n(n2)CCNC3)cc1 (stereo not given)	0%
CCOC(=O)c1ccc(OCC2c3cc(OC)c(OC)cc3CCN2C(=O)Cc2ccc(F)cc2)cc1 (stereo not given)	10µM*
COc1cccc(CNC(=O)[C@@H]2C[C@@H](O)CN2C2CCN(C(=O)c3ccccn3)CC2)c1	13%
COc1ccccc1Nc1sc(C(=O)c2ccc(F)cc2)c(N)c1S(=O)(=O)c1ccc(C)cc1	-29%
O=C(c1cccc(Cl)c1)N1CCC2(CC1)CCN(Cc1cccs1)c1ccccc1O2	7.9µM*
COc1ccc(NC(=O)N2CCc3nnc(C4CC4)n3CC2)cc1	4%
C[S+](=O)([O-])c1ccc(-c2nc(C(=O)NC3CC3)n3ccccc23)cc1	i
COc1ccc(CN2Cc3[nH]cnc3C[C@H]2c2nc(-c3ccccn3)no2)cc1	-3%[44.1 µM]
COc1cccc(CNC(=O)N2CC(c3noc(-c4ccncc4)n3)C2)c1	8.9µM*
CC(C)CCNC(=O)c1ccc(-c2nnc3ccc(NC(=O)C4CCC4)cn23)cc1	2.8µM*
COCC1CN(C2CCC2)CC12CCN(C(=O)c1ccccn1)CC2 (stereo not given)	11%
CCn1cc(S(=O)(=O)c2cc(C)cc(C)c2)c(=O)c2cc(F)c(N3CCCCC3)cc21	-16%
COc1ccc(CC(=O)NCc2ccc3c(c2)CCN3C(=O)c2ccc(Cl)cc2)cc1OC	i
CC1=C[C@@H](CNC(=O)C(=O)O)[C@H](C(C)C)C[C@H]1CC(=O)O	1%[44.1 µM]
Cc1ccc(CC(=O)Nc2ccc(-c3nnc4n3CCCC4)cc2)cc1	i
O=C(NCC1CC1)c1cnc2n1CCN(CCc1ccccc1)CC2	8%[44.1 µM]
CCO[C@H]1CN(Cc2cnc(SCc3ccccc3)nc2)C[C@@H]1O	-18%
COc1cccc([C@@H]2CN(C(=O)Cc3ccc(F)cc3)C[C@H]2C(=O)O)c1OC	3%
